# Screening results: PubChem, several laboratories
# In the library only some 7% were active in any assay of this set; here they are far more common.
# proKLK7 act – proKLK7 zymogen activators, primary screen, biochemical, fluorescence intensity. activation, % at 7 µM. Kallikrein-7 (Homo sapiens), P49862. purified proKLK7, EDANS-DABCYL substrate fluorescence; 100% is mature enzyme control, 0% vehicle. actives 0.9% (n = 370,000);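 active = activation above the mean of all tested compounds plus 3 SD, computed per campaign excluding outliers beyond control limits, cut at about 13% in these data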
# Target sequence (P49862 whole entry, looked up): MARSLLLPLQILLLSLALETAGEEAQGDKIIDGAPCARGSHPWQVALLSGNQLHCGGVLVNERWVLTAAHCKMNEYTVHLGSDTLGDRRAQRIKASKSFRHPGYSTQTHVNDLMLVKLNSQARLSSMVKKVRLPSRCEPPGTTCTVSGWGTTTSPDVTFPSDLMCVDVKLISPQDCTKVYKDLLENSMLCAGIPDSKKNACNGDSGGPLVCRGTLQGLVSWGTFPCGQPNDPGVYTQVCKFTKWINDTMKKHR
# NR3A LBD binder – binders of NR3A ligand-binding domain, primary screen, biophysical, differential scanning fluorimetry, uHTS; NR3A LBD differential scanning fluorimetry, Tm shift; 0% = protein alone, 100% = glycine-bound protein; Tm shift relative to glycine control, % at 25 µM; actives 2.5% (n = 340,000); AID 1259313, 2017;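 active = melting temperature shift of at least 10% of the positive control shift, at one fixed dose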
# ADAM10 inh – human ADAM10 inhibitors, primary screen, biochemical, QFRET, HTS. Disintegrin and metalloproteinase domain-containing protein 10 (Homo sapiens), O14672. recombinant ADAM10, EDANS/DABCYL FRET peptide cleavage, 3 h. inhibition, % at 7 µM. actives 0.62% (n = 370,000);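 active = inhibition above a per-campaign cutoff equal to the mean of compounds falling between control-based bounds plus 3 SD, cut at about 20% in these data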;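 also: 0% = DMSO wells while the 100% control is not disclosed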
# rCAG RNA binder – binders of r(CAG) RNA repeats, primary screen, biochemical, fluorescence. r(CAG) RNA repeat, TO-PRO-1 dye displacement fluorescence. inhibition, % at 3 µM. actives 1.3% (n = 370,000);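 active = inhibition above the plate cutoff, the mean of all test compounds on that plate plus 3 SD, cut at about 35% in these data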;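 also: 0% = DMSO alone and 100% = 100 µM mitoxantrone as full dye displacement; higher means more dye released from RNA so lower well fluorescence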
# ADAM17 inh – ADAM17 inhibitors, primary screen, biochemical, QFRET. actives 0.83% (n = 370,000). recombinant ADAM17, EDANS/DABCYL FRET peptide cleavage. inhibition, % at 6.95 µM. AID 720648, 2013. Disintegrin and metalloproteinase domain-containing protein 17 (Homo sapiens), P78536;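 active = inhibition above the mean of compounds lying between control limits plus 3 SD, set per campaign, cut at about 8.5% in these data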;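 also: 0% = DMSO-only wells as the low control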
# AHR activator – AHR activators, primary screen, cell-based, luminescence, luciferase reporter, human; AHR-responsive luciferase reporter cells; activation, % at 5 µM; actives 2.5% (n = 320,000); in the data active = activation above about 47%;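 also: 0% = vehicle wells and 100% = reference agonist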
# proKLK7 act conf – proKLK7 zymogen activators, confirmation, biochemical, fluorescence intensity, triplicate. shares compounds with proKLK7 act. actives 68% (n = 3,200). activation, % at 7 µM. purified proKLK7, EDANS-DABCYL substrate fluorescence; scaled: vehicle 0, mature enzyme 100;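 active = activation, as change over the incubation, above the mean of all tested compounds plus 3 SD, cut at about 13% in these data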
# EDANS interfere – EDANS-DABCYL substrate optical interference, artefact control for kallikrein-7 zymogen activator project, biochemical, fluorescence intensity, high throughput | no enzyme, 4 h; solvent 0%, active enzyme control 100% | shares compounds with proKLK7 act | AID 686952, 2013 | actives 80% (n = 3,200) | activation, % at 7 µM;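 active = activation above the all-compound mean plus 3 SD, ignoring values outside control-based bounds, cut at about 4.8% in these data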;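 also: value is the 4 h activation minus the activation read at time zero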
# EDANS interf – optically interferes with EDANS-DABCYL fluorescence, kallikrein-7 activator counter-screen. shares compounds with proKLK7 act. EDANS-DABCYL peptide fluorescence interference, no enzyme. actives 20% (n = 250). EC50, µM;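 active = compounds that raise the fluorescence signal in this interference counterscreen, with EC50 at or below 10 µM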;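 also: intact quenched peptide substrate alone read at 355 nm excitation and 520 nm emission; signal is fluorescence gain from T0 to T4 after four hours at room temperature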
# Active calls of the source: *; i = inactive; x = not tested or not shown.
SMILES,proKLK7 act,NR3A LBD binder,ADAM10 inh,rCAG RNA binder,ADAM17 inh,AHR activator,proKLK7 act conf,EDANS interfere,others
COc1ccc(OC)c2c1C(=O)CC2C (centres undefined),43*,x,i,0,-334,x,49*,49*,
C[C@H](CO)N1C[C@H](C)[C@@H](CN(C)S(=O)(=O)c2ccc(F)cc2)Oc2ccc(NC(=O)Nc3ccccc3)cc2C1=O,1,1,11,9,6,-1,x,x,
CCOc1ccc(C2C(C(=O)OC)=CN(CCOC)C=C2C(=O)OC)cc1,26*,2,i,-7,i,0,-4,-2,
CN(C)S(=O)(=O)c1cccc(NC(=O)COC(=O)c2ccc3ccccc3n2)c1,0,4,-13,3,-2,18,x,x,
Nc1ccc2cc3[nH]c4cc(N)ccc4c3nc2c1,86*,-4,i,-75,-317,x,75*,75*,
CCC(=O)Nc1ccc(S(=O)(=O)Nc2cc(C)on2)cc1,1,-4,0,-1,-1,-1,x,x,
COc1cc(C2Nc3ccc4ccccc4c3C3=C2C(=O)CC(C)(C)C3)ccc1OC(C)C(=O)O (centres undefined),24*,-2,i,33,i,18,0,13*,
O=C(Nc1ccc(-c2nc3ccccc3[nH]2)cc1)c1cccc(N2C(=O)CCC2=O)c1,127*,6,i,2,-203,7,167*,171*,
CC1(c2ccccc2)NC(=O)N(NC(=O)COC(=O)c2cc(Br)ccc2O)C1=O (centres undefined),28*,-5,-3,5,-3,-2,34*,38*,
C=CCNC(=O)CN1c2cccc3cccc(c23)S1(=O)=O,13*,0,-160,5,-70,3,4,7.1*,
CC(=O)c1cc(C)ccc1OC(=O)c1cccc2nc(C)oc12,13*,-2,-74,-2,-24,6,2,1,
CC(=O)OCCn1c2nc(=O)[nH]c(=O)c-2nc2cc(C)c(C)cc21,31*,-473,-40,i,-13,x,62*,71*,
Cc1nn(-c2ccccc2)c(C)c1/C=N\N1CCN(Cc2ccccc2Cl)CC1,0,x,0,-1,2,x,x,x,
Cc1ccc(C2C3=C(CC(C)(C)CC3=O)Nc3onc(C)c32)cc1 (centres undefined),15*,0,i,2,-223,-2,-3,-8,
Cc1ccc(C2C=C(c3ccc4c(c3)OCO4)Nc3ncnn32)cc1 (centres undefined),15*,-2,-155,5,-54,43,-15,9.2*,
COc1cc2c(cc1OC)CN(Cc1nc3ccsc3c(=O)[nH]1)CC2,31*,-6,-262,4,-94,5,8,13*,
N#Cc1cccc(NC(=S)Nc2ccccc2)c1,-1,-1,-2,1,2,6,x,x,
CC1CCN(c2ccc(C(=O)O)cc2NS(=O)(=O)c2ccc(F)cc2)CC1,1,x,-4,20,0,x,x,x,
O=C(Cc1cccc(F)c1)N1CCOCC1,0,0,-6,-1,0,x,x,x,
